# Compound activity (PubChem)
# Compounds with a hit are over-represented: about 9.2% of the library has one in this group of screens.
# Rab9 promoter act – qHTS Assay for Rab9 Promoter Activators; Potency, µM (titrated, usually from 9.22 µM), without a hit: top-dose activation, negative = inhibition, hits mostly activators; Huh7 Rab9 promoter-luciferase reporter, luminescence, 24 h; AID 485297, 2010; hit rate 2.8% among 320,000; also: % of control where 0% means no effect; nearly all actives have a fitted effect of over 60% in size
#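 Stable Rab9-luc Huh7, 1500 cells/well, 2 h settle; cmpd in DMSO, 24 h, 37 °C/5% CO2; luciferase reagent 10 min RT; luminescence.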
# NPC1 prom act – qHTS Assay for NPC1 Promoter Activators | AID 485313, 2010 | hit rate 2.4% among 320,000 | Huh7 NPC1 promoter luciferase reporter, 24 h | Potency, µM (highest dose often 9.22 µM), for the others: top-dose activation, usual class: activators; also: % of control where 0% means no effect; nearly all actives have a fitted effect of over 60% in size
#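 Luciferase expression driven by the NPC1 promoter was measured in stably transfected Huh7 cells after a 24 h compound incubation, using a luciferase reagent and a luminescence read.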
# ELG1 repair inh – qHTS screen for small molecules that inhibit ELG1-dependent DNA repair in human embryonic kidney (HEK293T) cells expressing luciferase-tagged ELG1; HEK293T ELG1-luciferase reporter, luminescence, 16 h; DNA damage induced by 5-fluorouridine; Potency, µM (highest dose often 46.1 µM), inactives show at the top dose activity change, negative = inhibition, usual class: inhibitors; hit rate 2.3% among 330,000; AID 504467, 2011; also: % is scaled to controls: 0 for no effect and ±100 for the full control effect; nearly all actives have a fitted effect of over 55% in size
#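 Overnight (16 hr) co-exposure of 2,000 cells/well to 5-fluorouridine and compound at 37 °C preceded detection. Luciferase was quantified via ONE-Glo luminescence; loss of signal denotes inhibition.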
# SMN2 splice up – qHTS Assay for Enhancers of SMN2 Splice Variant Expression | HEK293 SMN2-luciferase splicing reporter, luminescence, 30-36 h | Potency, µM (top dose mostly 46.1 µM), without a hit: at the top dose activity change, positive = activation, most hits filed as activators | hit rate 2.8% among 210,000; also: % of control where 0% means no effect; nearly all actives have a fitted effect of over 55% in size
#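 HEK293 cells carry an SMN2 minigene-luciferase reporter in which exon 7 inclusion puts luciferase in frame. Cells were seeded at 2000 cells/well, attached for 10-12 hours, then exposed to compounds for 30-36 hours at 37C before ONE-Glo luminescence.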
# ELG1 genotox – qHTS screen for small molecules that induce genotoxicity in human embryonic kidney (HEK293T) cells expressing luciferase-tagged ELG1 | HEK293T ELG1-luciferase reporter, luminescence, 16 h | Potency, µM (series often up to 46 µM), for inactives: at the top dose activity change, positive = activation, actives largely listed as activators | hit rate 1.3% among 330,000; also: % of control where 0% means no effect; nearly all actives have a fitted effect of over 60% in size
#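 DMSO vehicle served as control against compound-treated ELG1-luciferase HEK293T cells; exposure lasted 16 hr at 37 °C and 5% CO2, followed by ONE-Glo luminescence detection after 30 min.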
# FLuc counter – qHTS profiling assay for firefly luciferase inhibitor/activator using purifed enzyme and Km concentrations of substrates (counterscreen for miR-21 project); Luciferin 4-monooxygenase (Photinus pyralis), P08659; purified FLuc, Km substrates, luminescence inhibition; Potency, µM (doses to about 57.5 µM), for inactives: top-dose activity change, negative = inhibition, usual class: inhibitors; hit rate 6.9% among 360,000;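 also: plate controls were vehicle for no effect and reference inhibitor for full effect; nearly all actives have a fitted effect of over 55% in size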
# Target sequence (P08659 whole entry, looked up): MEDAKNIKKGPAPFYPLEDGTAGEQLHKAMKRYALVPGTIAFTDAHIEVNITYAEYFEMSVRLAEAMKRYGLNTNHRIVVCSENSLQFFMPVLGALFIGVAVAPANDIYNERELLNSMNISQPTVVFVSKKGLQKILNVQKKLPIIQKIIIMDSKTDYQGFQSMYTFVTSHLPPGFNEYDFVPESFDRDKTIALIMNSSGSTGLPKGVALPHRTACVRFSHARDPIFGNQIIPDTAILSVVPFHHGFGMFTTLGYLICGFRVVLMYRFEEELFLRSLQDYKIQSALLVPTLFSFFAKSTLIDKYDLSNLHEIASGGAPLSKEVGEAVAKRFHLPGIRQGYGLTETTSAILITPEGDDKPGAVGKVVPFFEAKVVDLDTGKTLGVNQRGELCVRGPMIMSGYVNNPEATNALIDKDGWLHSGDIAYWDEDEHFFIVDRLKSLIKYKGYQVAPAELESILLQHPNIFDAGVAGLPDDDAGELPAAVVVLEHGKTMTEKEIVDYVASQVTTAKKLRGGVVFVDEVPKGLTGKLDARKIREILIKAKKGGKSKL
#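 Purified P. pyralis luciferase, 10 nM final, with Km-level 10 uM D-luciferin and 10 uM ATP in 50 mM Tris acetate pH 7.5, 10 mM Mg acetate, 0.01% Tween-20, 0.05% BSA; 6-point qHTS titration about 60 µM downward; luminescence read.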
# * = called active by the depositor; u = inconclusive; x = no result given. Calls follow the shape of the dose curve; as a rule, active = well fitted curve in the direction sought with a large enough effect; inconclusive = small, poorly fitted or top-dose-only effect, or another doubt; inactive = no such curve, though single readings can be large; an effect the other way counts as inactive or inconclusive. Potency is read from the fitted curve at half-maximal effect.
SMILES,Rab9 promoter act,NPC1 prom act,ELG1 repair inh,SMN2 splice up,ELG1 genotox,FLuc counter
CC(C)C1CCC(C(=O)NC(Cc2ccccc2)C(=O)O)CC1 (configuration not stated),x,x,x,2%,x,x
CC(=Nc1ccc(C)cc1)c1sc2ccccc2c1O,0.89µM*,1.8µM*,u,0.63µM*,0.73µM*,0.43µM*
S=C(NCc1ccccc1)Nc1ccc(Oc2ccccc2)cc1,-3%,-5%,-20%,x,-7%,-21%
C/C(=N\NC(=O)COc1ccccc1-c1ccccc1)c1ccc(O)cc1O,-16%,-19%,23µM*,x,-8%,1%
COc1ccc(C2C(C#N)=C(N)Oc3cc4c(cc32)OCO4)cc1 (configuration not stated),1%,-1%,u,23%,-5%,0%
CC(C)(C)c1csc(NC(=O)c2ccncc2)n1,-6%,-7%,u,-64%,-5%,u
CCOC(=O)CCC(=O)Nc1ccc(S(=O)(=O)Nc2cc(OC)nc(OC)n2)cc1,-1%,-2%,-5%,x,0%,-3%
O=C(COc1ccc(Cl)cc1Cl)NCc1ccco1,u,25%,u,-8%,u,24µM*
O=c1cc(C(F)(F)F)[nH]c2c(OC(F)(F)F)cccc12,-1%,-7%,u,x,-8%,-6%
Cn1cc(Cl)c(-c2nc3ccccc3[nH]2)n1,3.5µM*,2.5µM*,u,16µM*,10µM*,17µM*
CCc1ccccc1NC(=O)Cn1c(=O)n(Cc2ccc3c(c2)OCO3)c(=O)c2ccc(C(=O)NC3CCCCC3)cc21,x,x,x,1%,x,2%
CC1(C)CCC(=O)N2CC[C@H]3C[C@H](OC(=O)Nc4ccc5c(c4)OCO5)C[C@@H]1[C@H]32,u,4µM*,u,x,-5%,15µM*
CC(=O)Oc1ccc(C)cc1-n1nc2ccccc2n1,4.5µM*,2.8µM*,u,u,u,21µM*
COc1cccc(Nc2cc(C)nc3nc(-c4ccc(Cl)cc4)nn23)c1,x,x,x,12%,x,-1%
O=C(O)c1cccnc1SCc1cn2cc(Cl)ccc2n1,11%,0%,15%,x,2%,u
CC(C)(C)NC(=O)c1ccc(C(=O)NC(C)(C)C)cc1,-14%,3%,-6%,x,1%,1%
CC(=O)c1cccc(-n2nnnc2SCC(=O)Nc2cccc(NC(=O)c3ccco3)c2)c1,13%,12%,18µM*,-5%,-11%,u
C/C(=N\NC(=O)c1cccc(O)c1)c1cccc(NC(=O)c2ccc(F)cc2)c1,14%,u,u,x,3%,1.9µM*
O=C(CCCOc1ccccc1)Nc1ccc2c(c1)OCCO2,3%,1%,u,x,u,12µM*
COc1ccc(N2CCN(c3ncnc4c3cnn4-c3ccc(C)c(Cl)c3)CC2)cc1,x,x,x,x,x,5%
Cc1ccc(C)c(OCCn2cc(/C=C(\C#N)C(=O)NCc3cccs3)c3ccccc32)c1,2%,-2%,5.8µM*,4%,-2%,6%
Nc1cc(C(=O)c2ccccc2)ccc1N1CCOCC1,25%,u,u,u,6%,17µM*
Cc1ccc(C(=O)CC(=O)c2ccc(C)cc2O)cc1,u,u,u,x,5%,17µM*
CC(=O)c1cccc(NC(=O)CCCSc2nc(-c3ccco3)cc(C(F)(F)F)n2)c1,x,x,x,-26%,x,1%
CCN1CCN(Cc2nc3cc(NC(=O)c4ccccc4[N+](=O)[O-])ccc3n2CC)CC1,x,x,x,x,x,-5%
COc1cc(NC(=O)CN2C(=O)NC(CC(C)C)C2=O)cc(OC)c1OC (configuration not stated),-4%,-3%,14%,x,2%,1%
Cn1c(N)c(C(=O)COC(=O)CSc2cccc3cccc(Cl)c23)c(=O)n(C)c1=O,-4%,-4%,-1%,0%,-1%,-4%
